Results filed as inconclusive are left out. Calls of active or inactive are those of the source.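 The calls were made as follows, unless noted: active = normalized viability below 100% at a tested concentration; inactive = the rest.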
Experiments:
[1] = growth inhibition of DIPG glioma cells, dose response, cell-based, SU-DIPG-XIII, MIPE5.0, CellTiter-Glo, qHTS (AID 1347064; cut-off not given, nearly all actives have AC50 up to about 23 µM); conditions: SU-DIPG-XIII viability, CellTiter-Glo ATP luminescence
[2] = SU-DIPG-VI glioma cell viability, MIPE4.0 library, CellTiter-Glo luminescence, qHTS (AID 1347066; cut-off not given, nearly all actives have AC50 up to about 30 µM;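 also: cells exposed to compound for 48 hours before readout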); conditions: CellTiter-Glo ATP luminescence
[3] = JHH-DIPG-1 glioma cell viability, MIPE5.0 library, CellTiter-Glo luminescence, qHTS (AID 1347067; cut-off not given, nearly all actives have AC50 up to about 26 µM;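 also: cells exposed to compound for 48 hours before readout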); conditions: JHH-DIPG-1 glioma viability, CellTiter-Glo ATP luminescence
[4] = SU-DIPG-XXV glioma cell viability, MIPE5.0 library, qHTS (AID 1347068; cut-off not given, nearly all actives have IC50 up to about 30 µM)
[5] = sensitizers of A549 cells to miR-34 induction, primary screen, imaging, A549 dox-inducible miR-34, nuclei and caspase counts (AID 1347080;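 active = compounds whose cell count with miR-34 switched on is under 0.7 times the count with it off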); conditions: A549 miR-34 inducible, Hoechst nuclei count, 48 h
[6] = survival rescue of mitochondrial mutant cells in low glucose, primary screen, MELAS cybrids, Rieske KO mouse fibroblasts, CellTiter-Glo (AID 1508586;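 active = mean z-score across replicates of 1.96 or higher in either the MELAS or the Rieske mutant cell line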;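 also: z relative to plate mean and SD of compound and empty wells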)
[7] = ovarian cancer cell viability with rucaparib, profiling panel, oncology-focused library, rucaparib conditional (AID 1508598); conditions: patient-derived ovarian cancer cells, CellTiter-Glo viability, 144 h, stronger effect = lower value

In the case of `Cc1ccc2nc(NC(=O)CSc3nc4c(c(=O)n3-c3ccccc3)SCC4)sc2c1`, the outcome [1] is reported as “inactive”, the outcome [2] is reported as “inactive” and the outcome [3] is reported as “inactive”. The outcome [4] was “inactive”, the fold change ([5]; stronger effect = lower value, cell number ratio, induced over uninduced) was 1.08 (inactive) and the fold change ([5]; measured here: relative caspase fold change +Dox/-Dox) was 1.26. For the same compound, the cell count ([5]; measured here: total cells with miR-34 induction, stronger effect = lower value) was 7960, the cell count ([5]; measured here: total cells without miR-34 induction) was 7340 and the z-score ([6]; MELAS cybrid survival, CellTiter-Glo 48 h, stronger effect = higher value) was -0.206 (inactive). For the same compound, the z-score ([6]; Rieske KO mouse fibroblast survival, CellTiter-Glo 72 h) was -0.109, the viability ([7]; at 0.000305 µM, OCI-C5x cells, with rucaparib 10 µM, 100% = cells with rucaparib alone) was 116% (inactive) and the viability ([7]; at 0.000305 µM, OCI-C5x cells, without rucaparib) was 106% (inactive). The viability ([7]; at 0.000305 µM, OCI-P5x cells, with rucaparib 20 µM, 100% = cells with rucaparib alone) was 106% (inactive), the viability ([7]; at 0.000305 µM, OCI-P5x cells, without rucaparib) was 100% (inactive) and the viability ([7]; at 0.00122 µM, OCI-C5x cells, with rucaparib 10 µM, 100% = cells with rucaparib alone) was 113% (inactive). For the same compound, the viability ([7]; at 0.00122 µM, OCI-C5x cells, without rucaparib) was 109% (inactive), the viability ([7]; at 0.00122 µM, OCI-P5x cells, with rucaparib 20 µM, 100% = cells with rucaparib alone) was 102% (inactive) and the viability ([7]; at 0.00122 µM, OCI-P5x cells, without rucaparib) was 101% (inactive). The viability ([7]; at 0.00488 µM, OCI-C5x cells, with rucaparib 10 µM, 100% = cells with rucaparib alone) was 113% (inactive), the viability ([7]; at 0.00488 µM, OCI-C5x cells, without rucaparib) was 118% (inactive) and the viability ([7]; at 0.00488 µM, OCI-P5x cells, with rucaparib 20 µM, 100% = cells with rucaparib alone) was 107% (inactive). The viability ([7]; at 0.00488 µM, OCI-P5x cells, without rucaparib) was 95.3% (active), the viability ([7]; at 0.0195 µM, OCI-C5x cells, with rucaparib 10 µM, 100% = cells with rucaparib alone) was 116% (inactive) and the viability ([7]; at 0.0195 µM, OCI-C5x cells, without rucaparib) was 114% (inactive). For the same compound, the viability ([7]; at 0.0195 µM, OCI-P5x cells, with rucaparib 20 µM, 100% = cells with rucaparib alone) was 105% (inactive), the viability ([7]; at 0.0195 µM, OCI-P5x cells, without rucaparib) was 99.2% (active) and the viability ([7]; at 0.0781 µM, OCI-C5x cells, with rucaparib 10 µM, 100% = cells with rucaparib alone) was 112% (inactive). For the same compound, the viability ([7]; at 0.0781 µM, OCI-C5x cells, without rucaparib) was 115% (inactive), the viability ([7]; at 0.0781 µM, OCI-P5x cells, with rucaparib 20 µM, 100% = cells with rucaparib alone) was 101% (inactive) and the viability ([7]; at 0.0781 µM, OCI-P5x cells, without rucaparib) was 99.7% (active). For the same compound, the viability ([7]; at 0.313 µM, OCI-C5x cells, with rucaparib 10 µM, 100% = cells with rucaparib alone) was 112% (inactive), the viability ([7]; at 0.313 µM, OCI-C5x cells, without rucaparib) was 115% (inactive) and the viability ([7]; at 0.313 µM, OCI-P5x cells, with rucaparib 20 µM, 100% = cells with rucaparib alone) was 106% (inactive). For the same compound, the viability ([7]; at 0.313 µM, OCI-P5x cells, without rucaparib) was 94.9% (active), the viability ([7]; at 1.25 µM, OCI-C5x cells, with rucaparib 10 µM, 100% = cells with rucaparib alone) was 117% (inactive) and the viability ([7]; at 1.25 µM, OCI-C5x cells, without rucaparib) was 114% (inactive). For the same compound, the viability ([7]; at 1.25 µM, OCI-P5x cells, with rucaparib 20 µM, 100% = cells with rucaparib alone) was 97.6% (active), the viability ([7]; at 1.25 µM, OCI-P5x cells, without rucaparib) was 97.1% (active) and the viability ([7]; at 5 µM, OCI-C5x cells, with rucaparib 10 µM, 100% = cells with rucaparib alone) was 164% (inactive). For the same compound, the viability ([7]; at 5 µM, OCI-C5x cells, without rucaparib) was 162% (inactive), the viability ([7]; at 5 µM, OCI-P5x cells, with rucaparib 20 µM, 100% = cells with rucaparib alone) was 76.9% (active) and the viability ([7]; at 5 µM, OCI-P5x cells, without rucaparib) was 95.4% (active).
